From the supplement of paper PMC3334620
In all, about 33,000 sequences were measured (“E-score (-0.5 to 0.5)”: median about -0.015, highest 2% from about 0.3 on). This excerpt belongs to a sample that is enriched for the highest values.

Molecular target: T1, Abf1 (UniProt P14164)
T1 sequence: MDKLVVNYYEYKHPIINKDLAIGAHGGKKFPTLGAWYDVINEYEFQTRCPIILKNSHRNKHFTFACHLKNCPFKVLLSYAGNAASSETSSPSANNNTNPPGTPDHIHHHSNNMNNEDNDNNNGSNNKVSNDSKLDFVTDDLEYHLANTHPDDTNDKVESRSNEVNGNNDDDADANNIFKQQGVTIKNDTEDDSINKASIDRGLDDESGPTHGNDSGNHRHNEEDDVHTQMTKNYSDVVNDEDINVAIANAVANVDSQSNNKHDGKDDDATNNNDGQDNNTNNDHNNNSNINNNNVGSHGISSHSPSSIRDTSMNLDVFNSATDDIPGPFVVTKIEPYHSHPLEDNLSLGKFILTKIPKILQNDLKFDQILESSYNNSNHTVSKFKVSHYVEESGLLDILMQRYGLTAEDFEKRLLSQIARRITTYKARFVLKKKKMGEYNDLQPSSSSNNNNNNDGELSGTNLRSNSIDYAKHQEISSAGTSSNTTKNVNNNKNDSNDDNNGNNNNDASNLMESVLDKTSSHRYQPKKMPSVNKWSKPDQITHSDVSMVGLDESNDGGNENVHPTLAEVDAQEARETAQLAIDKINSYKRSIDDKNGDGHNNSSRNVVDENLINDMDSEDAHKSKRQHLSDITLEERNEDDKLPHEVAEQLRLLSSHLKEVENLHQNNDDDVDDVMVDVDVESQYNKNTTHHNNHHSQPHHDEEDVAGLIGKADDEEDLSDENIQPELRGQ
Assay: PBM E-score (8-mer binding enrichment) (E-score (-0.5 to 0.5)); higher = stronger / more preferred TF binding
Conditions: protein concentration: 200 nM; construct: GST-full length
Experimental: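 Universal 'all 10-mer' protein binding microarrays (Agilent AMADID 015681) probed with GST-tagged S. cerevisiae TFs (full-length or DBD) made by in vitro transcription/translation (PURExpress), about 100-200 nM. Bound TF was detected with fluorescent anti-GST. Each ungapped 8-mer (which stands for itself and its reverse complement) is scored by the PBM enrichment score (E-score), a modified Wilcoxon-Mann-Whitney statistic from -0.5 to +0.5, computed with the Universal PBM Analysis Suite. Scale: above 0.35 generally sequence-specific binding.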

| Sequence | PBM E-score |
| --- | --- |
| AGGTGAGG | 0.115 |
| GAAATCAA | 0.0471 |
| CCTTGAAG | -0.111 |
| ACGGTATC | 0.182 |
| CGGACGCC | -0.0127 |
| CCGTGCAC | 0.31 |
| CGAAAGGA | 0.191 |
| AAAGTGCG | -0.105 |
| ATATCACG | 0.401 |
| GACAGGAA | 0.0498 |
| CAGCTCCA | -0.238 |
| CTCACTTC | -0.0359 |
| TGACCGAA | 0.0507 |
| AGTCGTTC | 0.212 |
| CGTTACAA | 0.195 |
| GATATCAA | 0.207 |
| GACATCAA | 0.178 |
| ATGACGAC | 0.265 |
| GAAATGAC | 0.312 |
| CCGTACCA | 0.303 |
| ATGATATA | 0.403 |
| AAGTGAAA | -0.0619 |

| Sequence | PBM E-score |
| --- | --- |
| AAACCGGT | -0.0782 |
| CTATCGTC | 0.252 |
| CACGAAGA | 0.316 |
| ATACGGTC | 0.26 |
| CCTTGGTC | -0.302 |
| ACGATATA | 0.289 |
| CTGACAAC | -0.0598 |
| ATTCACGA | 0.235 |
| AATTCGTC | 0.315 |
| CGGCCAAC | -0.133 |
| AAATCGTC | 0.347 |
| ACGACAAG | 0.215 |
| GGGTGAGA | -0.136 |
| GGCACGAA | 0.103 |
| AGTGATTA | 0.351 |
| TACACGAA | 0.337 |
| AAGGATGC | -0.213 |
| AATTCCAC | 0.0539 |
| ATCATAAG | 0.105 |
| CTGATAAA | 0.112 |
| ATTCTATC | 0.127 |
| ACTGACTC | -0.262 |

| Sequence | PBM E-score |
| --- | --- |
| TCTACCAA | -0.0268 |
| AAGTGGCT | -0.149 |
| ACCTCACC | -0.0217 |
| ACCGTATA | 0.384 |
| TCGTCTAA | 0.298 |
| AATAATTA | 0.2 |
| AATATCGC | 0.283 |
| AACGAAGA | 0.188 |
| CGTATCAG | 0.0845 |
| CAAGATGC | 0.148 |
| CCTGGCGA | -0.127 |
| ATCCCTGA | -0.0627 |
| CATAGCAG | -0.126 |
| CTGATCAA | -0.114 |
| GCGTCGGA | -0.111 |
| ATAGTGGG | -0.075 |
| AAACACCC | -0.0385 |
| AGACTTCA | -0.0675 |
| CCGAGGTC | -0.0891 |
| GCTGACAC | 0.0512 |
| GACATCAC | 0.352 |
| AATCGTAA | 0.145 |

| Sequence | PBM E-score |
| --- | --- |
| ATCATTAG | 0.279 |
| TCGATAAA | 0.207 |
| ACGAAAAA | 0.216 |
| TACGGCAA | 0.301 |
| AAATGATG | 0.318 |
| AGTTGAGG | -0.116 |
| CTTGGGGC | -0.247 |
| ACCGGACG | -0.0917 |
| CGTCATCA | 0.349 |
| CATTATCA | 0.329 |
| GATCGCCC | 0.0433 |
| CGTAGAAC | 0.118 |
| TCTCTCCA | -0.031 |
| GTTGATCA | 0.298 |
| GCGAGTGA | 0.137 |
| GAGATACA | 0.146 |
| CCATATCA | 0.163 |
| GAGGTCGC | 0.0116 |
| GAGCGATA | 0.223 |
| ACATCATA | 0.169 |
| AATTATCA | 0.34 |
| AATACTAT | -0.00924 |

| Sequence | PBM E-score |
| --- | --- |
| GTAATGCA | -0.123 |
| ACCTTGGG | -0.0211 |
| CCGGGTTC | -0.167 |
| AAGTTGTG | -0.0478 |
| CGGCAGAG | -0.193 |
| GTTCTTCA | 0.117 |
| CTCACGTA | -0.0341 |
| ATCGTCGC | 0.362 |
| ATAAATTA | 0.362 |
| ATCCACAA | -0.138 |
| CATGACGG | 0.0231 |
| ATGCACGC | -0.131 |
| GTAGCCCA | 0.0106 |
| ACGATAAC | 0.224 |
| ACACGTCA | 0.151 |
| AAACTCAA | 0.0218 |
| GCGTGTCA | 0.0814 |
| GTATATCA | 0.386 |
| ACGGGTGG | 0.0777 |
| GCTCGAGA | -0.143 |
| CACCCGCA | -0.205 |
